# Measurements reported in PubChem BioAssay.
# The source made the active and inactive calls.
# Assays:
# [1] = test system: Plasmodium falciparum Sir2 (PF13_0152, Sir2A); test: pfSir2 binders on small-molecule microarrays, primary screen, biochemical, small-molecule microarray, 635 nm fluorescence (AID 1098); conditions: small-molecule microarray binding, fluorescence 635 nm; higher = more signal;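 further: score merges spot fluorescence intensity with its signal-to-noise ratio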
# [2] = small-molecule microarray binders of probe aDKK1, primary screen, biochemical, biotinylated probe, 635/667 nm fluorescence (AID 1099); conditions: higher = more signal;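 further: score merges 667nm spot fluorescence with signal to noise across triplicate slides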
# [3] = small-molecule microarray binders of probe aCHRDL2, primary screen, biochemical, biotinylated probe, 635/667 nm fluorescence (AID 1100); conditions: higher = more signal
# [4] = splicing luciferase reporter signal modulators, primary screen, spliceosome inhibition project, cell-based, HEK293, splice +/- reporter (AID 1101); conditions: luminescence, 24 h, higher = more signal, called active from +8 up or from −8 down;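 further: HEK293 cells carrying a splicing-competent luciferase reporter gene; test concentration not given here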
# [5] = biological target: Fibroblast growth factor 10 (Homo sapiens) (UniProt O15520); test: FGF10 binders on small-molecule microarrays, primary screen, biochemical, small-molecule microarray, 635 nm fluorescence (AID 1102); conditions: FGF10 binding, fluorescence 635 nm, higher = more signal
# [6] = test system: glycogen synthase kinase-3 (GSK3A per assay name; protocol says GSK3B); test: GSK3 binders on small-molecule microarrays, primary screen, biochemical, small-molecule microarray, 635 nm fluorescence, GSK3A (AID 1103); conditions: small-molecule microarray binding, fluorescence 635 nm; higher = more signal; further: the record names both GSK3A and GSK3B
# [7] = biological target: Epidermal growth factor receptor (Homo sapiens) (UniProt P00533); test: EGFR binders on small-molecule microarrays, primary screen, biochemical, small-molecule microarray, 635 nm fluorescence (AID 1104); conditions: EGFR binding, higher = more signal;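 further: score merges 667 nm emission intensity with spot signal to noise over triplicate slides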
# [8] = biological target: Follistatin-related protein 3 (Homo sapiens) (UniProt O95633); test: FSTL3 binders on small-molecule microarrays, primary screen, biochemical, small-molecule microarray, 635 nm fluorescence (AID 1105); conditions: FSTL3 binding, higher = more signal;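 further: score merges emission near 667 nm and signal to noise per printed spot across three slides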
# [9] = biological target: Dickkopf-related protein 1 (Homo sapiens) (UniProt O94907); test: DKK1 binders on small-molecule microarrays, primary screen, biochemical, small-molecule microarray, 635 nm fluorescence scan (AID 1106); conditions: DKK1 binding, higher = more signal;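 further: score merges emission near 667 nm with signal to noise over three replicate slides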
# [10] = test system: Inhibin beta A chain (activin A); test: INHBA (activin A) binders on microarrays, primary screen, biochemical, small-molecule microarray, 635 nm fluorescence scan (AID 1107); conditions: small-molecule microarray binding, higher = more signal;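 further: mouse activin A protein probed at 4.33 µg/mL on printed slides; score merges bound-protein fluorescence near 667 nm with spot signal-to-noise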
# [11] = test system: Human papillomavirus type 1a protein E7 (residues 44-93); test: HPV1a E7 fragment binders on microarrays, primary screen, biochemical, small-molecule microarray, residues 44-93, 635 nm fluorescence (AID 1108); conditions: small-molecule microarray binding, fluorescence 635 nm; higher = more signal;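 further: E7 fragment applied at 1 µg/mL in TBST for 1 h at 4 C; score combines spot fluorescence with its signal to noise ratio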
# [12] = modulators of HCV replicon luciferase signal, primary screen, HCV replication inhibitor project, Huh7 cells, luciferase reporter (AID 1109); conditions: 48 h, higher = more signal;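 further: huh7 hepatoma cells harbouring a luciferase neomycin HCV replicon reporter; luciferase luminescence as measure of HCV replicon replication; test concentration not given here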
# [13] = biological target: Left-right determination factor 2 (Homo sapiens) (UniProt O00292); test: LEFTY2 binders on small-molecule microarrays, primary screen, biochemical, small-molecule microarray, 635 nm fluorescence scan (AID 1110); conditions: LEFTY2 binding, higher = more signal
# [14] = biological target: Calmodulin-1 (Homo sapiens) (UniProt P0DP23); test: CALM1 binders on microarrays, EGTA buffer, profiling panel, biochemical, small-molecule microarray, Cy5-labelled CALM1 (AID 1111); conditions: Cy5-CALM1 binding fluorescence, higher = more signal;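 further: labelled calmodulin applied in Tris saline Tween buffer holding calcium plus EGTA and DTT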
# [15] = biological target: Calmodulin-1 (Homo sapiens) (UniProt P0DP23); test: calcium-bound CALM1 binders on microarrays, profiling panel, artefact control for SMM control-protein annotation, biochemical, small-molecule microarray, Cy5-labelled CALM1, plus calcium (AID 1112); conditions: Cy5-CALM1 binding fluorescence, higher = more signal;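 further: score merges spot fluorescence with signal to noise from triplicate slides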
# [16] = small-molecule microarray binders of probe aWnt5a, primary screen, biochemical, biotinylated probe, 635/667 nm fluorescence (AID 1113); conditions: higher = more signal;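 further: score merges 667 nm fluorescence intensity with signal-to-noise per printed feature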
# [17] = small-molecule microarray binders of probe aShh, primary screen, biochemical, biotinylated probe, 635/667 nm fluorescence (AID 1114); conditions: higher = more signal;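 further: probe is biotin-labelled aShh protein from a stem cell growth factor screen; measures binding of labelled protein to compounds printed on the slide; score merges feature fluorescence at 667 nm with signal-to-noise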
# [18] = small-molecule microarray binders of probe aNog, primary screen, biochemical, biotinylated probe, 635/667 nm fluorescence (AID 1115); conditions: higher = more signal;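 further: probe is biotinylated aNog protein used at 0.15 µg/mL for 1 h at 4 C; z-score combines 667 nm fluorescence of each spot with its signal to noise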
# [19] = biological target: Torsin-1A-interacting protein 1 (Homo sapiens) (UniProt Q5JTV8); test: LAP1 binders from COS7 cell lysate, primary screen, small-molecule microarray, 635/667 nm fluorescence (AID 1116); conditions: COS7-hLAP1 lysate binding, 635 nm fluorescence, higher = more signal
# [20] = biological target: Alpha-bungarotoxin (Bungarus multicinctus) (UniProt P60615); test: alpha-bungarotoxin binders on microarray, profiling panel, artefact control for SMM control protein annotation, biochemical, small-molecule microarray, Alexa647 label, 635/667 nm fluorescence (AID 1117); conditions: alpha-BTX-A647 binding fluorescence, higher = more signal
# Chain of Alpha-bungarotoxin (Bungarus multicinctus) (P60615 whole entry, looked up): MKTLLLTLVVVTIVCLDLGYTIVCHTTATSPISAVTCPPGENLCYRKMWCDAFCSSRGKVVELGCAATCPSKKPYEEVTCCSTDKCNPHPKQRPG
# Chain of Left-right determination factor 2 (Homo sapiens) (O00292 whole entry, looked up): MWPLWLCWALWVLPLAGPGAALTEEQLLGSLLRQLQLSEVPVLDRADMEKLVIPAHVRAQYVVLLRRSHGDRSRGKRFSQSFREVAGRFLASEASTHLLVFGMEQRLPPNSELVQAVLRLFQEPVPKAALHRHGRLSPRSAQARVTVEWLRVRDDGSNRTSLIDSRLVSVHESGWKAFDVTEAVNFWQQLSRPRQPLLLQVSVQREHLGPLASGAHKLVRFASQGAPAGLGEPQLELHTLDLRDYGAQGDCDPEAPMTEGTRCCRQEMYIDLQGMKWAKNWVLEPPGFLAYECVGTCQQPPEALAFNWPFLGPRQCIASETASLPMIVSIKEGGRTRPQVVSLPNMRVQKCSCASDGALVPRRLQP
# Chain of Fibroblast growth factor 10 (Homo sapiens) (O15520 whole entry, looked up): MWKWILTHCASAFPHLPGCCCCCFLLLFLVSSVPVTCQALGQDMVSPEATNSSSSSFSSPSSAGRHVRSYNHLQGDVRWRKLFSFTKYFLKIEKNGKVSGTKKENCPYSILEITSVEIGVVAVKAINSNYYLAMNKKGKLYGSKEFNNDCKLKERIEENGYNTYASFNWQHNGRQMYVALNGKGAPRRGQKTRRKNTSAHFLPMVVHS
# Chain of Torsin-1A-interacting protein 1 (Homo sapiens) (Q5JTV8 whole entry, looked up): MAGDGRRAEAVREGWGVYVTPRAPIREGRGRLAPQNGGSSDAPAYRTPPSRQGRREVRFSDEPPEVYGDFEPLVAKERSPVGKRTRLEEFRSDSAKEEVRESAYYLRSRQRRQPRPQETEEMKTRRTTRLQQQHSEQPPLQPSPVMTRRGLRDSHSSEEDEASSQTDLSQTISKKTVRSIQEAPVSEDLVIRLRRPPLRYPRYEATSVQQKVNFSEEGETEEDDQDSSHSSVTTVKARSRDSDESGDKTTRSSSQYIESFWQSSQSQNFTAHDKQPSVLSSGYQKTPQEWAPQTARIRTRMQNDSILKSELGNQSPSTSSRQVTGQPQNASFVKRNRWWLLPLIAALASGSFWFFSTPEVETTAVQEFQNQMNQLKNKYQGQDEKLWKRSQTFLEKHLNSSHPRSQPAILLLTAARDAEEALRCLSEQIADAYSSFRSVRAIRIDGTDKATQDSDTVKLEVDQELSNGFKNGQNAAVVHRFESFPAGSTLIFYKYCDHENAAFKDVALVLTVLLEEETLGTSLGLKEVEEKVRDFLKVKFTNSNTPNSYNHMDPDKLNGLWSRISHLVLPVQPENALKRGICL
# Chain of Dickkopf-related protein 1 (Homo sapiens) (O94907 whole entry, looked up): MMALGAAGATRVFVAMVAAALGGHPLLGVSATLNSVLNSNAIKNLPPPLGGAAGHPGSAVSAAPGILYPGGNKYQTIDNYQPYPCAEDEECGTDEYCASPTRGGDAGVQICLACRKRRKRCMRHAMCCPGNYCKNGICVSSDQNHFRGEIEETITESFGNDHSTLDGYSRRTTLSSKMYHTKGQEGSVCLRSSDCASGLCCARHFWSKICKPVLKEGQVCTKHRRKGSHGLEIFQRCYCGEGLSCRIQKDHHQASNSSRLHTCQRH
# Chain of Epidermal growth factor receptor (Homo sapiens) (P00533 whole entry, looked up): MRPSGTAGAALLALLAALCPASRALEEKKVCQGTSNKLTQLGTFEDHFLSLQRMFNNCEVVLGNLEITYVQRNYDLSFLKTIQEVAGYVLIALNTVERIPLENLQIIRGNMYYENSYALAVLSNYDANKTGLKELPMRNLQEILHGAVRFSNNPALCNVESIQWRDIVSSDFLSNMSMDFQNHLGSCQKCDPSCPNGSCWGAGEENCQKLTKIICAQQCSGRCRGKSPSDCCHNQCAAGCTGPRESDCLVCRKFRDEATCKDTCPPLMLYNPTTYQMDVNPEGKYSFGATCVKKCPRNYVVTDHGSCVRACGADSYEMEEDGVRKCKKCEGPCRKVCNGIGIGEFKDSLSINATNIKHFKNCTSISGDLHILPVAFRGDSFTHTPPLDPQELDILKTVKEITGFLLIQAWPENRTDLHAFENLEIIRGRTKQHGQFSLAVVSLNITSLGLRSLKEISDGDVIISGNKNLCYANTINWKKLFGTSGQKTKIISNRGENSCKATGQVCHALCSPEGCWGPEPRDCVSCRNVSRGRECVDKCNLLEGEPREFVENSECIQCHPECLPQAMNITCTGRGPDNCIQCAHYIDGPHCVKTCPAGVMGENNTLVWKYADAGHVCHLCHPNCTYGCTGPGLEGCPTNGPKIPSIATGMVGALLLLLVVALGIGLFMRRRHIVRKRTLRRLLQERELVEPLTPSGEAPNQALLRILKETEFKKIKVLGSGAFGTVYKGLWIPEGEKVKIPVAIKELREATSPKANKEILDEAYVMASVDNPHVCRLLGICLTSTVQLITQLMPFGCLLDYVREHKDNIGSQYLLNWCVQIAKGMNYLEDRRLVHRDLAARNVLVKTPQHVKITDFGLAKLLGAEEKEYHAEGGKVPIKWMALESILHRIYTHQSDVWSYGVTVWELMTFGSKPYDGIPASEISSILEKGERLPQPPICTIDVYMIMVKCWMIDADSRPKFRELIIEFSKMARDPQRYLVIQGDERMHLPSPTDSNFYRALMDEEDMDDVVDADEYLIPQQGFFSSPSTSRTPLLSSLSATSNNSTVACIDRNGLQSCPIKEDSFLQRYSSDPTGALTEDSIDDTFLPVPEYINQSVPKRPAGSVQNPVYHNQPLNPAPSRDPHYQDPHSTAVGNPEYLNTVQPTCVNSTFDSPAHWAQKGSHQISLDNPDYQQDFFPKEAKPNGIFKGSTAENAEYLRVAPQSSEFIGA
# Chain of Follistatin-related protein 3 (Homo sapiens) (O95633 whole entry, looked up): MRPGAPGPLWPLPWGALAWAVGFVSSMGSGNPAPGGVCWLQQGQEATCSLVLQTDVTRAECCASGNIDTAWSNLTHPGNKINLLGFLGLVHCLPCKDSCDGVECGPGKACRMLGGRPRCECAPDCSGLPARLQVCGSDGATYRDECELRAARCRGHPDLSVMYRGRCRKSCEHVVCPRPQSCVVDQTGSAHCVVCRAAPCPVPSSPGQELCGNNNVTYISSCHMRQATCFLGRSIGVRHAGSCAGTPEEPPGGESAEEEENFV
SMILES,composite z-score [1],composite z-score [2],composite z-score [3],z-score [4],composite z-score [5],composite z-score [6],composite z-score [7],composite z-score [8],composite z-score [9],composite z-score [10],composite z-score [11],z-score [12],composite z-score [13],composite z-score [14],composite z-score [15],composite z-score [16],composite z-score [17],composite z-score [18],composite z-score [19],composite z-score [20]
C=C(COC)/C(=C/C[C@@H](OC(=O)c1ccncc1)c1ccccc1OCCO)c1cc(C(=O)OC)ccc1OC,-0.979,-0.0241,0.445,2.66 (inactive),-0.0528,-0.628,-0.796,-0.354,-0.276,0.845,-0.553,-2.5,-0.934,-0.188,-0.66,-0.107,-0.0849,0.0471,0.332,-0.626
COC(=O)C1=CC(CCCO)=CC(C)N(Cc2cccc(OC(F)(F)F)c2)C=C1C(=O)OC (stereo not given),0.325,0.116,0.259,-0.488 (inactive),0.278,-0.606,-0.94,0.0535,-0.695,0.383,1.35,-0.307,-0.708,1.02,1.15,-0.0643,0.0929,0.716,0.595,0.498
O=C1OCCC/C=C\[C@H]2OC34C=CCN(c5ccc6ccccc6c5)C(=O)[C@H]3N(CCCO)C(=O)[C@@H]4C12 (stereo not given in full),0.548,-0.326,0.445,0.752 (inactive),-0.365,-0.216,-0.315,-0.451,-1.31,0.479,-0.148,-0.0935,-0.548,-0.371,0.0048,-0.124,0.184,0.0014,-0.387,-0.766
CC(C)(C)OC(=O)CC[C@]1(C(=O)N2CCCCC2)COC(c2ccc(OCCCO)cc2)=N1,1.7,0.14,0.48,-0.527 (inactive),1.54,1.29,0.101,0.324,-0.421,0.567,1.45,-0.523,0.393,1.4,-0.257,0.0775,0.385,-0.614,1.36,0.302
CC(C)C(=C=CC[C@@H](O)c1cccc(OCCO)c1)C[C@@H](O)COCc1ccccc1,1.04,-0.119,-0.118,-0.952 (inactive),0.543,-0.174,-0.208,0.178,-0.445,0.198,-0.83,-0.0464,0.136,0.275,0.265,-0.141,0.0469,-0.298,0.0535,0.0211
